Measured values reported in PubChem BioAssay (NCATS).
Records with an inconclusive call do not appear. Activity calls are given as the source filed them. Unless noted, the call rests on the fitted dose curve; in most records, active means well fitted curve in either direction with a large enough effect (not every such curve was filed as active); inconclusive means small, poorly fitted or top-dose-only effect, or another doubt; inactive means flat fitted curve, though single readings scatter.

Assays:
[1] = AP1 Signaling Pathway (AID 357); conditions: ME-180 (cervical carcinoma) AP-1-bla reporter, EGF-induced, beta-lactamase ratio, 5 h; at 17.2 µM (top of the series) unless noted;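 further: ME-180 reporter cells stimulated with EGF at its EC50 level; on the % scale 0 is the no-effect control and ±100 the full control effect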
How it was run: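 Cells are seeded overnight, exposed to compound titrations and an EC50 level of EGF for 5 hours at 37 °C, then loaded with CCF4 dye for 2.5 hours. Beta-lactamase activity under the AP-1 element is read as a blue/green ratio.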

[2] = NFAT Signaling Pathway (AID 444); conditions: Jurkat NFAT-bla M1, carbachol, beta-lactamase ratio, 5 h; at 17.2 µM (top of the series) unless noted;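 further: carbachol stimulus at about its EC50 of 1 µM final; on the % scale 0 is the no-effect control and ±100 the full control effect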
How it was run: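 Jurkat cells with NFAT-driven β-lactamase reporter and co-expressed M1 receptor, stimulated with carbachol (final 1 uM, ~EC50), compound titration, 5 h at 37 °C. CCF4 loaded 1 h at RT; 460/530 nm ratio gave %activity and AC50.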

[3] = Stat Signaling Pathway (AID 446);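 further: ME-180 cervical cancer cells given 40 pM IL-6 alongside compound; SIE-controlled beta-lactamase reporter measured as 460/530 nm FRET emission ratio; on the % scale 0 is the no-effect control and ±100 the full control effect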
How it was run: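 Normalization used AC90 stimulation (300 pM IL-6) and AC90 inhibition (125 nM pan-JAK inhibitor at 40 pM IL-6). The underlying signal is SIE-driven beta-lactamase in ME-180 cells after 5 h IL-6 exposure with compound.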

[4] = target: Glucocorticoid receptor (Homo sapiens) (UniProt P04150); test: GR-GFP Redistribution (AID 450;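 active means compounds whose dose series gives a full or clear partial fitted curve of increased nuclear translocation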; further: potency means the concentration at half of the fitted maximal effect); conditions: U2OS GR-GFP nuclear translocation, laser cytometry, 2 h
Glucocorticoid receptor (Homo sapiens), sequence (P04150 whole entry, looked up): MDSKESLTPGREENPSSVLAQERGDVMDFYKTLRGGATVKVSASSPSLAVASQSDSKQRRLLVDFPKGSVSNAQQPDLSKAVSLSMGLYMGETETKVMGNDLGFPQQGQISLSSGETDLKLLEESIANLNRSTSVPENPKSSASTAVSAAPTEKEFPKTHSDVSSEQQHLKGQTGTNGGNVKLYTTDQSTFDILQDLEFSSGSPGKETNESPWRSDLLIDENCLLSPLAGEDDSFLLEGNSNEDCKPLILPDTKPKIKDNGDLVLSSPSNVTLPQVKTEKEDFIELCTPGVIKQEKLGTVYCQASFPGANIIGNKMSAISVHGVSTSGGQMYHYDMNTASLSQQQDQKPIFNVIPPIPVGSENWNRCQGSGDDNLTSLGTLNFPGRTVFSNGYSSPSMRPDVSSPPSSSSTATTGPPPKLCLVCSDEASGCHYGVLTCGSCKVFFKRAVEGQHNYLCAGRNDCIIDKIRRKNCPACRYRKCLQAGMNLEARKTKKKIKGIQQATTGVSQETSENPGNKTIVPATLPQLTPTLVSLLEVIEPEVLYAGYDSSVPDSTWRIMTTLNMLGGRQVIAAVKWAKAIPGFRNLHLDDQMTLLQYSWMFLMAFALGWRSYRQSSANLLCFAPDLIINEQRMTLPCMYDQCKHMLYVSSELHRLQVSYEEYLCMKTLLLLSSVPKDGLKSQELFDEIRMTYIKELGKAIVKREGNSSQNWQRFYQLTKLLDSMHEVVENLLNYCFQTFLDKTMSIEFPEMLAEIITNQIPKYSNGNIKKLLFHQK

CCN(CC)CCN=Cc1c(O)n(CCc2ccccc2)c(=O)[nH]c1=O
inactive: activity change, negative = inhibition [1] -7.05% | activity change, negative = inhibition [2] -1.81% | outcome [3] | Potency [4] > 20.6 µM

CCCCOCCCn1c(N)c(C(=O)OC(C)COC)c2nc3ccccc3nc21 (centres undefined)
inactive: activity change, negative = inhibition [1] -11.7% | activity change, negative = inhibition [2] 29.2% | outcome [3] | Potency [4] > 20.6 µM

CC1(c2ccccc2)NCCN2C(=O)CSC21 (centres undefined)
inactive: activity change, negative = inhibition [1] 2.95% | activity change, negative = inhibition [2] -7.83% | outcome [3] | Potency [4] > 20.6 µM

O=c1[nH]c2ccccc2c(=O)n1-c1cccc(Cl)c1
inactive: activity change, negative = inhibition [1] 24.2% | activity change, negative = inhibition [2] -3.58% | outcome [3] | Potency [4] > 20.6 µM

COCCOC(=O)c1c(N)n(Cc2ccco2)c2nc3ccccc3nc12
inactive: activity change, negative = inhibition [1] -12.5% | activity change, negative = inhibition [2] 16.1% | outcome [3] | Potency [4] > 20.6 µM

COc1ccc(C(=O)CN2CCOCC2)cc1F
inactive: activity change, negative = inhibition [1] 1.47% | activity change, negative = inhibition [2] 3.56% | outcome [3] | Potency [4] > 20.6 µM
